Data: the supplement of paper PMC8728848
About 410 targets per protein were measured; listed, in parts, are those with the strongest signals and a random draw of the rest.

Experiments:
Assay in all cases: glycan array binding signal (z-score within array); higher = stronger binding
Conditions in all cases: glycan notation: IUPAC condensed, linker removed
Fuc(a1-2)Gal = molecular target: Fuc(a1-2)Gal
Summary of the method: (§1)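 The binding signal is a Z-score computed within each array. Data were drawn from 3228 arrays in the Consortium for Functional Glycomics database, restricted to those with a known protein sequence. Scores were averaged over arrays of the same protein sequence at different concentrations or buffers, and over linkers, and negative values can be taken as non-binding.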

[1] = molecular target: Fuc(a1-2)Gal(b1-3)GalNAc(a1-3)[Fuc(a1-2)]Gal(b1-4)Glc
Summary of the method: as §1

[2] = molecular target: Fuc(a1-2)Gal(b1-3)GalNAc(b1-3)Gal(a1-4)Gal(b1-4)Glc
Summary of the method: as §1

[3] = molecular target: Fuc(a1-2)Gal(b1-3)GlcNAc6S
Summary of the method: as §1

[4] = molecular target: Fuc(a1-2)Gal(b1-3)[Fuc(a1-4)]GlcNAc(b1-2)Man(a1-3)[Fuc(a1-2)Gal(b1-3)[Fuc(a1-4)]GlcNAc(b1-2)Man(a1-6)]Man(b1-4)GlcNAc(b1-4)[Fuc(a1-6)]GlcNAc(b1-4)[Fuc(a1-6)]GlcNAc
Summary of the method: as §1

[5] = molecular target: Fuc(a1-2)Gal(b1-4)GlcNAc(b1-3)Gal(b1-4)GlcNAc
Summary of the method: as §1

[6] = molecular target: Fuc(a1-2)Gal(b1-4)GlcNAc(b1-6)GalNAc
Summary of the method: as §1

[7] = molecular target: Fuc(a1-2)Gal(b1-4)[Fuc(a1-3)]GlcNAc(b1-3)[Neu5Ac(a2-6)Gal(b1-4)GlcNAc(b1-6)]Gal(b1-4)Glc
Summary of the method: as §1

Fuc(a1-2)Gal6S(b1-4)Glc = molecular target: Fuc(a1-2)Gal6S(b1-4)Glc
Summary of the method: as §1

[8] = molecular target: Fuc(a1-2)Gal6S(b1-4)Glc6S
Summary of the method: as §1

Fuc(a1-2)[Gal(a1-3)]Gal = molecular target: Fuc(a1-2)[Gal(a1-3)]Gal
Summary of the method: as §1

[9] = molecular target: Fuc(a1-2)[Gal(a1-3)]Gal(b1-3)GlcNAc(b1-2)Man(a1-3)[Fuc(a1-2)[Gal(a1-3)]Gal(b1-3)GlcNAc(b1-2)Man(a1-6)]Man(b1-4)GlcNAc(b1-4)GlcNAc
Summary of the method: as §1

[10] = molecular target: Fuc(a1-2)[Gal(a1-3)]Gal(b1-4)Glc
Summary of the method: as §1

[11] = molecular target: Fuc(a1-2)[GalNAc(a1-3)]Gal(b1-3)GlcNAc(b1-6)GalNAc
Summary of the method: as §1

[12] = molecular target: Fuc(a1-2)[GalNAc(a1-3)]Gal(b1-4)GlcNAc(b1-6)GalNAc
Summary of the method: as §1

[13] = molecular target: Fuc(a1-2)[GalNAc(a1-4)]Gal(b1-4)GlcNAc
Summary of the method: as §1

[14] = molecular target: Fuc(a1-2)[GalNAc(b1-3)]Gal
Summary of the method: as §1

[15] = molecular target: Fuc(a1-3)[Gal(b1-4)]GlcNAc(b1-6)[Gal(b1-3)GlcNAc(b1-3)]Gal(b1-4)Glc
Summary of the method: as §1

Gal(a1-2)Gal = molecular target: Gal(a1-2)Gal
Summary of the method: as §1

[16] = molecular target: Gal(a1-3)Gal(b1-4)GlcNAc(b1-2)Man
Summary of the method: as §1

[17] = molecular target: Gal(a1-3)Gal(b1-4)GlcNAc(b1-6)GalNAc
Summary of the method: as §1

Gal(a1-4)Gal(b1-4)GlcNAc = molecular target: Gal(a1-4)Gal(b1-4)GlcNAc
Summary of the method: as §1

Gal(b1-3)Gal(b1-4)GlcNAc = molecular target: Gal(b1-3)Gal(b1-4)GlcNAc
Summary of the method: as §1

Gal(b1-3)GalNAc = molecular target: Gal(b1-3)GalNAc
Summary of the method: as §1

[18] = molecular target: Gal(b1-3)GlcNAc(a1-3)Gal(b1-4)GlcNAc
Summary of the method: as §1

[19] = molecular target: Gal(b1-3)GlcNAc(b1-3)Gal(b1-4)GlcNAc(b1-2)[Gal(b1-3)GlcNAc(b1-3)Gal(b1-4)GlcNAc(b1-6)]Man(a1-6)[Gal(b1-3)GlcNAc(b1-3)Gal(b1-4)GlcNAc(b1-2)Man(a1-3)]Man(b1-4)GlcNAc(b1-4)[Fuc(a1-6)]GlcNAc
Summary of the method: as §1

[20] = molecular target: Gal(b1-3)GlcNAc(b1-6)GalNAc
Summary of the method: as §1

Gal(b1-3)GlcNAc6S = molecular target: Gal(b1-3)GlcNAc6S
Summary of the method: as §1

Gal(b1-4)GlcNAc = molecular target: Gal(b1-4)GlcNAc
Summary of the method: as §1

[21] = molecular target: Gal(b1-4)GlcNAc(b1-3)Gal(b1-3)GalNAc
Summary of the method: as §1

[22] = molecular target: Gal(b1-4)GlcNAc(b1-3)Gal(b1-4)GlcNAc
Summary of the method: as §1

[23] = molecular target: Gal(b1-4)GlcNAc(b1-6)GalNAc
Summary of the method: as §1

Gal3S6S(b1-4)GlcNAc6S = molecular target: Gal3S6S(b1-4)GlcNAc6S
Summary of the method: as §1

GalNAc(a1-3)GalNAc = molecular target: GalNAc(a1-3)GalNAc
Summary of the method: as §1

[24] = molecular target: GalNAc(a1-3)GalNAc(b1-3)Gal(a1-4)Gal(b1-4)GlcNAc
Summary of the method: as §1

GalNAc(b1-3)Gal = molecular target: GalNAc(b1-3)Gal
Summary of the method: as §1

[25] = molecular target: GalNAc(b1-3)Gal(a1-6)Gal(b1-4)Glc
Summary of the method: as §1

[26] = molecular target: GalNAc(b1-4)GlcNAc(b1-2)Man
Summary of the method: as §1

GalNAc(b1-4)GlcNAc6S = molecular target: GalNAc(b1-4)GlcNAc6S
Summary of the method: as §1

GlcNAc(b1-4)GlcNAc = molecular target: GlcNAc(b1-4)GlcNAc
Summary of the method: as §1

[27] = molecular target: GlcNAc(b1-4)GlcNAc(b1-4)GlcNAc
Summary of the method: as §1

GlcNAc(b1-6)GalNAc = molecular target: GlcNAc(b1-6)GalNAc
Summary of the method: as §1

Kdn(a2-6)Gal(b1-4)GlcNAc = molecular target: Kdn(a2-6)Gal(b1-4)GlcNAc
Summary of the method: as §1

[28] = molecular target: Neu5Ac(a2-3)Gal(b1-3)GalNAc
Summary of the method: as §1

[29] = molecular target: Neu5Ac(a2-3)Gal(b1-3)GlcNAc(b1-4)Gal(b1-4)Glc
Summary of the method: as §1

[30] = molecular target: Neu5Ac(a2-3)Gal(b1-4)GlcNAc(b1-3)Gal(b1-4)GlcNAc
Summary of the method: as §1

[31] = molecular target: Neu5Ac(a2-3)Gal(b1-4)GlcNAc(b1-3)[Neu5Ac(a2-3)Gal(b1-4)GlcNAc(b1-6)]GalNAc
Summary of the method: as §1

[32] = molecular target: Neu5Ac(a2-3)Gal(b1-4)GlcNAc6S
Summary of the method: as §1

[33] = molecular target: Neu5Ac(a2-8)Neu5Ac(a2-3)Gal(b1-3)GalNAc(b1-4)[Neu5Ac(a2-8)Neu5Ac(a2-3)]Gal(b1-4)Glc
Summary of the method: as §1

[34] = molecular target: Neu5Ac(a2-8)Neu5Ac(a2-3)Gal(b1-4)GlcNAc
Summary of the method: as §1

[35] = molecular target: Neu5Ac(a2-8)Neu5Ac(a2-8)Neu5Ac(a2-8)Neu5Ac(a2-3)[GalNAc(b1-4)]Gal(b1-4)Glc
Summary of the method: as §1

[36] = molecular target: Neu5Gc(a2-8)Neu5Ac(a2-3)Gal(b1-4)GlcNAc
Summary of the method: as §1

[37] = molecular target: Neu5Gc(a2-8)Neu5Gc(a2-6)Gal(b1-4)GlcNAc
Summary of the method: as §1

B1: MGL (Homo sapiens), Q8IUN9 (protein)
chain: MTRTYENFQYLENKVKVQGFKNGPLPLQSLLQRLCSGPCHLLLSLGLGLLLLVIICVVGFQNSKFQRDLVTLRTDFSNFTSNTVAEIQALTSQGSSLEETIASLKAEVEGFKQERQAGVSELQEHTTQKAHLGHCPHCPSVCVPVHSEMLLRVQQLVQDLKKLTCQVATLNNNASTEGTCCPVNWVEHQDSCYWFSHSGMSWAEAEKYCQLKNAHLVVINSREEQNFVQKYLGSAYTWMGLSDPEGAWKWVDGTDYATGFQNWKPGQPDDWQGHGLGGGEDCAHFHPDGRWNDDVCQRPYHWVCEAGLGQTSQESH
glycan array binding signal (z-score) (Fuc(a1-2)Gal): -0.232 | glycan array binding signal (z-score) [1]: -0.246 | glycan array binding signal (z-score) [2]: -0.242 | glycan array binding signal (z-score) [3]: -0.178 | glycan array binding signal (z-score) [4]: -0.238 | glycan array binding signal (z-score) [5]: -0.247 | glycan array binding signal (z-score) [6]: 3.85 | glycan array binding signal (z-score) [7]: -0.247 | glycan array binding signal (z-score) (Fuc(a1-2)Gal6S(b1-4)Glc): -0.242 | glycan array binding signal (z-score) [8]: -0.254 | glycan array binding signal (z-score) (Fuc(a1-2)[Gal(a1-3)]Gal): -0.241 | glycan array binding signal (z-score) [9]: -0.249 | glycan array binding signal (z-score) [10]: -0.237 | glycan array binding signal (z-score) [11]: 3.6 | glycan array binding signal (z-score) [12]: 4.98 | glycan array binding signal (z-score) [13]: 3.39 | glycan array binding signal (z-score) [14]: 4.3 | glycan array binding signal (z-score) [15]: -0.251 | glycan array binding signal (z-score) (Gal(a1-2)Gal): -0.25 | glycan array binding signal (z-score) [16]: -0.252 | glycan array binding signal (z-score) [17]: 3.79 | glycan array binding signal (z-score) (Gal(a1-4)Gal(b1-4)GlcNAc): -0.232 | glycan array binding signal (z-score) (Gal(b1-3)Gal(b1-4)GlcNAc): -0.245 | glycan array binding signal (z-score) (Gal(b1-3)GalNAc): -0.242 | glycan array binding signal (z-score) [18]: -0.245 | glycan array binding signal (z-score) [19]: -0.049 | glycan array binding signal (z-score) [20]: 3.24 | glycan array binding signal (z-score) (Gal(b1-3)GlcNAc6S): -0.249 | glycan array binding signal (z-score) (Gal(b1-4)GlcNAc): -0.243 | glycan array binding signal (z-score) [21]: -0.27 | glycan array binding signal (z-score) [22]: -0.242 | glycan array binding signal (z-score) [23]: 4.14 | glycan array binding signal (z-score) (Gal3S6S(b1-4)GlcNAc6S): -0.242 | glycan array binding signal (z-score) (GalNAc(a1-3)GalNAc): 0.346 | glycan array binding signal (z-score) [24]: 0.634 | glycan array binding signal (z-score) (GalNAc(b1-3)Gal): 3.3 | glycan array binding signal (z-score) [25]: 3.77 | glycan array binding signal (z-score) [26]: 3.9 | glycan array binding signal (z-score) (GalNAc(b1-4)GlcNAc6S): 4.05 | glycan array binding signal (z-score) (GlcNAc(b1-4)GlcNAc): -0.243 | glycan array binding signal (z-score) [27]: -0.253 | glycan array binding signal (z-score) (GlcNAc(b1-6)GalNAc): 4.7 | glycan array binding signal (z-score) (Kdn(a2-6)Gal(b1-4)GlcNAc): -0.245 | glycan array binding signal (z-score) [28]: -0.241 | glycan array binding signal (z-score) [29]: -0.251 | glycan array binding signal (z-score) [30]: -0.238 | glycan array binding signal (z-score) [31]: -0.527 | glycan array binding signal (z-score) [32]: -0.244 | glycan array binding signal (z-score) [33]: -0.243 | glycan array binding signal (z-score) [34]: -0.259 | glycan array binding signal (z-score) [35]: 3.54 | glycan array binding signal (z-score) [36]: -0.237 | glycan array binding signal (z-score) [37]: -0.246
